Data reported in PMC4336329 (PLoS ONE, 2015).
Hit rate of the full screen: of about 310,000 compounds, about 14,000 (4.5%) showed an effect of 50% or more. Effects have a minus sign here. For the sample, strong results were picked, then their nearest neighbours and some compounds at random.

molecular target: human ether-à-go-go-related gene (hERG) potassium channel (human, UniProt Q12809); assay: primary screen, population patch clamp on CHO cells stably expressing hERG; higher = less effect of the substance
Sequence (Q12809 whole entry, looked up): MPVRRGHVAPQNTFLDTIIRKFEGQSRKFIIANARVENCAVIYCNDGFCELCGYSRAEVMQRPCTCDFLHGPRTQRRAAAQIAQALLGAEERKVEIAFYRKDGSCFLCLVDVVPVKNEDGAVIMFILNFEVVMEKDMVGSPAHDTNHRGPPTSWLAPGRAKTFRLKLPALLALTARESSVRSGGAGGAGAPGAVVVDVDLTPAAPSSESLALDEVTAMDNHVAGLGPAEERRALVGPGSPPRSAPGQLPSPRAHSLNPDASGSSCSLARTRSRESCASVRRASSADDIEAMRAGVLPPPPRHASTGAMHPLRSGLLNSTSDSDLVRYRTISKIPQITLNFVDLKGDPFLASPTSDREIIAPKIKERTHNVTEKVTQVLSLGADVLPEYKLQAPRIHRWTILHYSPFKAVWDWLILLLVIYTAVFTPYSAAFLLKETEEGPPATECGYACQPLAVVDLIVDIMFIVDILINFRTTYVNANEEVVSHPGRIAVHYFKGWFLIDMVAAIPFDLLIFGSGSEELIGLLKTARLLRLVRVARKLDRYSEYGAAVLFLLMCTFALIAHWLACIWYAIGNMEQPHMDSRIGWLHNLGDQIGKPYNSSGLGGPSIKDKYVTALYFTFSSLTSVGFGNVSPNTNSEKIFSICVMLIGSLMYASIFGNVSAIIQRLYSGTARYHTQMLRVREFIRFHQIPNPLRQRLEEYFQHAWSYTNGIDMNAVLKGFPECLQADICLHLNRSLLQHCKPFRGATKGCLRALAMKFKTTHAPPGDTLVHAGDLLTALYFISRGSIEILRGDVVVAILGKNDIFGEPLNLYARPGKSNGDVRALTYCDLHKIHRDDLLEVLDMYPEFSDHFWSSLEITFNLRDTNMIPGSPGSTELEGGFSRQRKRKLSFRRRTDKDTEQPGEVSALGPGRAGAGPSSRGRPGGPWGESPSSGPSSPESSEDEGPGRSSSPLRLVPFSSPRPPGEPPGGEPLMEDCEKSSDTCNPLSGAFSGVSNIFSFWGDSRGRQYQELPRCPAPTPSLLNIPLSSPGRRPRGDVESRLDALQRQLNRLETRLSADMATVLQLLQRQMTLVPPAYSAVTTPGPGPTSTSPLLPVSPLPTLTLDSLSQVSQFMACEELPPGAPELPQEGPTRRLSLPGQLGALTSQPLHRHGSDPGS
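Note: peak tail current of the secondary pulse compared with the same well before compound.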

SMILES | hERG current change (%, negative = inhibition) at 10uM [%]
Cn1cnnc1Sc1cc(N2CCN(S(=O)(=O)c3ccccc3)CC2)ccc1[N+](=O)[O-] | -60.5
CCNC(=O)O/N=C(\C)c1sc(-c2ccc(Cl)cc2)nc1C | -23.9
Cc1nc2ccc(C(=O)N(C)CC3CCCN(CCc4ccc(Cl)cc4)C3)cc2[nH]1 (stereo not drawn) | -61.2
Cc1ccc(Cl)cc1N1CCN(C(=O)CCCn2c(=O)c3cccn3c3cccnc32)CC1 | -15.1
COc1ccc(CN2CCC(=O)N([C@H](CO)Cc3ccccc3)CC2)cc1 | -2.16
O=C(C1CCCN(S(=O)(=O)c2cc(Cl)ccc2Cl)C1)N1CCCCCC1 (stereo not drawn) | -62.4
O=C(CN1CCN(S(=O)(=O)c2ccc(Br)cc2)CC1)Nc1ccc(F)cc1 | -67.8
c1ccc(CN2CCCC3(CCCN(Cc4nc(CC5CC5)no4)C3)C2)cc1 (stereo not drawn) | -52.1
COc1ccc(/C=C(/NC(=O)c2ccccc2)C(=O)N2CCC(C)CC2)cc1 | -38.4
CCN(CC)CCNC(=O)CCc1c(C)nc2c(c(C)nn2-c2ccc(C)cc2)c1C | -55.4
Fc1ccc(-[n+]2nc(Nc3ccccc3)sc2-c2ccc(OCc3ccccc3)cc2)cc1.[Cl-] | -20.5
CCCCCCCSc1cc(OC)c(CCN(C)C)cc1OC.O=C(O)/C=C\C(=O)O | -64.3
O=C(Nc1ccccc1)C1CC(=O)N(Cc2ccccc2)C1 (stereo not drawn) | 2.14
COc1ccc(C2Nc3ccccc3C(=O)N2c2ccccc2)cc1CN1CCOCC1 (stereo not drawn) | -26.7
Cc1cccn2c(=O)c3cc(C(=O)NCC(C)C)sc3nc12 | -3.21
O=C(Nc1ccc(S(=O)(=O)N2CCCC2)cc1)C1CCCN1C(=O)c1cccs1 (stereo not drawn) | 0.837
CCOc1ccc(NC(=O)CN2CCN(CC(=O)Nc3ccc4c(c3)OCO4)CC2)cc1 | -76.1
c1cncc(-c2nc(N3CCOCC3)c3ccccc3n2)c1 | -17
COc1ccc([N+](=O)[O-])cc1N(CC(O)Cn1nnc2ccccc21)S(=O)(=O)c1ccc(C)cc1 (stereo not drawn) | -29.4
COc1ccccc1C(=O)NCC(=O)N=Nc1c(O)n(C(C)C)c2ccccc12 | -7.32
CCC(=O)NC(=S)Nc1ccc(-c2nc3ccccc3s2)cc1 | -2.92
CC(=O)N1N=C(c2cccc([N+](=O)[O-])c2)OC1(C)CC(=O)Nc1ccccc1 (stereo not drawn) | -12

SMILES | hERG current change (%, negative = inhibition) at 10uM [%]
Nc1cc(C(=O)N/N=C/c2cccc([N+](=O)[O-])c2)n[nH]c1=O | 7.18
c1ccc(CN=C2NN=C(c3cc4ccccc4o3)CS2)cc1 | -16.3
COc1ccc(/C=N/n2cnc3c([nH]c4ccccc43)c2=O)cc1COc1ccccn1 | -8.67
CCOC(=O)c1cnc2ccc(OCC)cc2c1N1CCN(c2ccccc2)CC1 | 13.9
CCOC(=O)C1(Cc2ccccc2)CCCN(C2CCCC2)C1 (stereo not drawn) | -2.87
COc1ccc(CNC(=O)C(=O)NC2CCC(C)CC2)cc1 (stereo not drawn) | 19.4
COCC1CCN(Cc2cn[nH]c2-c2ccc(OC)c(F)c2)C1 (stereo not drawn) | -4.22
CCOc1ccc(N2C(=O)CC(NCCNc3ccc(C(=O)c4cccs4)cc3)C2=O)cc1 (stereo not drawn) | -71.5
Cc1cccc(NC(=S)NC2CCSc3ccccc32)c1 (stereo not drawn) | 14.5
CCCOC(=O)c1ccc(NC(=O)C(=O)NCCN(CC)CC)cc1 | -52.1
Cc1ccc(C(C)C)c(OC(=O)/C=C/c2ccccc2)c1 | 9.52
Cc1nn(C2CCS(=O)(=O)C2)c(Cl)c1/C=C/C(=O)OCC(=O)N(C)C (stereo not drawn) | 11.3
Nc1nc(CN2CCN(Cc3ccccc3)CC2)nc(Nc2ccc3c(c2)OCCO3)n1 | -74.8
Cc1cc(NC(=O)CSc2nncc(=O)n2N)no1 | 1.99
O=C(O)C1CC(c2ccccc2)=Nc2ccccc2S1 (stereo not drawn) | 1.43
Cc1ccc(-c2nc(-c3cccnc3)sc2CC(=O)O)cc1 | 11
Cc1ccc(C2C(C(=O)c3cc4ccccc4o3)=C(O)C(=O)N2c2cc(C)on2)cc1 (stereo not drawn) | 19.3
O=C(NC1CC1)c1cccc(Br)c1 | 0.381
COc1ccc(S(=O)(=O)N2CCC(CN3C(=O)c4cccc5cccc(c45)C3=O)CC2)cc1 | 7.22
Cc1ccc(CSc2nnc(-c3ccncc3)n2C)cc1 | 4.36
CC(=O)C[C@@H](O)CC(=O)[C@H]1OC(=O)CCCCCCc2ccccc21 | -2.65
Cc1c(C(=O)Nc2c(C)n(C)n(-c3ccccc3)c2=O)oc2ccccc12 | 15.8

SMILES | hERG current change (%, negative = inhibition) at 10uM [%]
Cc1ccc(NC(=O)c2sc3ccccc3c2Cl)nc1 | 8.87
CC1CCCN(Cc2ccc(OCc3ccccc3)cc2)C1 (stereo not drawn) | -43.3
COc1ccccc1NC(=O)N(Cc1cc2cc(OC)c(OC)cc2[nH]c1=O)CC1CCCO1 (stereo not drawn) | -9.13
COCCc1nn2c(=O)cc(COC(=O)c3cc(OC)c(OC)c(OC)c3)nc2s1 | -22.6
COc1cccc(CN(C)C(=O)c2ccc(N3CCCC3)c([N+](=O)[O-])c2)c1 | -45.3
Cc1ccc(NC(=S)NCC2CCN(C(C)c3ccccc3)C2)cc1 (stereo not drawn) | -57.5
Cc1csc(=O)n1CC(=O)OCC(=O)Nc1cc(Cl)ccc1[N+](=O)[O-] | -17.8
CC1C(c2ccccc2)C(C#N)(C#N)C2(C#N)C(=O)NC1(N)C2C (stereo not drawn) | -3.25
CC1(OC(=O)C2CCCC2)C(=O)C=C2C=C(c3ccsc3)N(CC3CC3)C=C2C1=O (stereo not drawn) | -11.8
CC(C)(C)c1ccc(C(=O)NCCCn2ccnc2)cc1.Cl | -11
Cn1c(=O)n(CCCOc2ccc(Br)cc2)c2ccccc21 | -3.96
Cc1ccc(SC(C)C(=O)N2CCC(C(N)=O)CC2)cc1 (stereo not drawn) | 20.1
O=C(CNc1cccc2ccccc12)N/N=C/c1cccc(Oc2ccccc2)c1 | 18.2
Cc1cc(COC(=O)C2N3C(=O)[C@@H](NC(=O)COc4ccccc4)[C@H]3SC2(C)C)on1 (stereo partly drawn) | -56.2
Cc1ccc(C(=O)NCCN2CCNC2=O)cc1 | 12.9
OCCNc1nc(N2CCCC2)nc(N2CCCC2)n1 | -2.85
Cc1ccc(S(=O)(=O)CC(=O)N(CCCN(C)C)c2nc3ccc(C)cc3s2)cc1.Cl | -43.9
Cc1ccc(C(=O)OCc2nnc(-c3ccccc3)o2)s1 | -7.37
CCCOc1ccc(C(C)=O)cc1CSc1nc(O)cc(=O)[nH]1 | 14.4
O=c1c2ccccc2[nH]c(=S)n1CCCN1CCN(c2ccccc2F)CC1 | -2.57
COc1cccc(N2CCN(Cc3nc(N)nc(Nc4ccccc4)n3)CC2)c1 | -68
Cn1nc(C(=O)OCc2ccc(F)cc2)c2ccccc2c1=O | 3.57

SMILES | hERG current change (%, negative = inhibition) at 10uM [%]
C=C(C)CSc1nnc2n(C)c(=O)c3c4c(sc3n12)CCC4 | -21.6
Cc1ccccc1NC(=O)C1CCN(c2cnccn2)CC1 | -14.7
CCOC(=O)N1CCC(N2C(=O)c3ccccc3C2Nc2c(C)cccc2C)CC1 (stereo not drawn) | -75.1
O=C(CSc1nc2ccccc2c(=O)n1Cc1ccco1)NCc1ccco1 | -65.4
CCOc1ccc(N2CC(C(=O)N3CC(C)OC(C)C3)CC2=O)cc1 (stereo not drawn) | 20
O=C1CCc2cc(S(=O)(=O)N3CCC(C(=O)NCc4ccccn4)CC3)ccc2N1 | 16.9
COc1ccc(Cn2nnnc2C(c2cc3cccc(C)c3[nH]c2=O)N2CCOCC2)cc1 (stereo not drawn) | -43.6
C/C(=C\c1ccccc1)C(=O)NCCCn1ccnc1 | -10.1
CC(C)(C)C(=O)N1CCN(c2ccnc3cc(Cl)ccc23)CC1 | -73.9
Cn1c(N)c(C(=O)COC(=O)CC2CC3CCC2C3)c(=O)n(C)c1=O (stereo not drawn) | -64.4
Cc1ccc(/C=C(\NC(=O)c2ccccc2)C(=O)OCc2ccccc2)cc1 | 10.3
CN(CCCCCCCCC(=O)/C=N/O)Cc1ccccc1.Cl | -58.4
Cn1ncnc2c(=O)n(C)c(=O)nc1-2 | -2.67
CCOC(=O)c1c(NC(=O)CCN2C(=O)c3ccccc3C2=O)sc(C(=O)OC(C)C)c1C | -4.35
CC(C)c1ccc(OCc2ccc(C(=O)NN3CCN(C)CC3)o2)cc1 | -31.7
CC(C)c1cc(-c2cc(-c3ccc(Cl)cc3)on2)nc(NC2CCCC2)n1 | 13.3
O=C(c1ccc(Oc2ccc([N+](=O)[O-])cc2)cc1)N1CCCCCC1 | -25.5
CC1(C)O[C@H]2CC(=O)OC[C@]23[C@H]2CC[C@@]4(C)[C@H](c5ccoc5)OC(=O)[C@H]5O[C@]54[C@]2(C)[C@@H](O)C[C@@H]13 | 17.1
Cc1ccc(C(=O)Nc2ccc(S(=O)(=O)N3CCOCC3)cc2)cc1Br | 3.46
CCOC(=O)C1=C(COC(=O)COc2ccc(Br)cc2)NC(=O)NC1C (stereo not drawn) | 2.16
CCOc1cc(/C=C/c2ccc3cccc([N+](=O)[O-])c3n2)ccc1OCC(=O)N(C)C | -33.4
